Records with an inconclusive call do not appear. Activity calls are given as the source filed them. The calls were made as follows: active = hit-call score of the fitted dose curve at least 0.9, where 1 is the maximum; inconclusive = response in the unintended direction; inactive = score below 0.9.
Biological target: human Protein Kinase C, zeta (PKCz), PRKCZ (gene 5590) (UniProt Q05513)
Assay: NVS_ENZ_hPKCz: NovaScreen (NVS) Enzymatic Assay for human Protein Kinase C, zeta (PKCz)
Protocol: NVS_ENZ_hPKCz is a biochemical, single-readout assay that uses extracted gene-proteins in a cell-free assay. Measurements were taken 1 hour after chemical dosing in a 384-well plate.NVS_ENZ_hPKCz is one of one assay component(s) measured or calculated from the NVS_ENZ_hPKCz assay. It is designed to make measurements of enzyme activity, a form of enzyme reporter, as detected with fluorescence intensity signals by Fluorescence and electrophoretic mobility shift technology.Data from the assay component NVS_ENZ_hPKCz was analyzed into 1 assay endpoint. This assay endpoint, NVS_ENZ_hPKCz, was analyzed in the positive analysis fitting direction relative to DMSO as the negative control and baseline of activity. Using a type of enzyme reporter, loss-of-signal activity can be used to understand changes in the enzymatic activity as they relate to the gene PRKCZ. Furthermore, this assay endpoint can be referred to as a primary readout, because this assay has produced multiple assay endpoints where this one serves a enzymatic activity function. To generalize the intended target to other relatable targets, this assay endpoint is annotated to the kinase intended target family, where the subfamily is serine/threonine kinase.
Binding assays used specific radioligands (tritiated, iodinated) with non-radioactive competitive displacement ligands in agonist or antagonist protocols (as indicated) and various reference compounds and inhibitors to titrate specific binding to receptors and transporters. Most enzyme assays (CYPs, kinases, phosphatases, proteases, HDACs) used recombinant protein and specific substrates (fluorescence mostly, some colorimetric and radioactive) and inhibitors, followed by a biochemical separation of substrate and product. All assays for the biochemical HTS were initially run in duplicate at a single concentration (10 uM for CYP450 assays and 25 uM for all others). Assay-chemical combinations meeting a pre-defined threshold (e.g., 30% inhibition and other criteria defined below) were then run in singleton concentration-response format with maximum concentration of 20 uM for CYPs and 50 uM for all others. Each assay was run with positive and negative controls, and concurrent controls on every plate. The follow-up (secondary) screen tested active chemical-pairs in concentration series, as well as a few additional assays not tested in the primary screen, some selected negative inactives, and several cases re-run in the concentration series for confirmatory purposes.

human Protein Kinase C, zeta (PKCz), PRKCZ (gene 5590), sequence (Q05513 whole entry, looked up): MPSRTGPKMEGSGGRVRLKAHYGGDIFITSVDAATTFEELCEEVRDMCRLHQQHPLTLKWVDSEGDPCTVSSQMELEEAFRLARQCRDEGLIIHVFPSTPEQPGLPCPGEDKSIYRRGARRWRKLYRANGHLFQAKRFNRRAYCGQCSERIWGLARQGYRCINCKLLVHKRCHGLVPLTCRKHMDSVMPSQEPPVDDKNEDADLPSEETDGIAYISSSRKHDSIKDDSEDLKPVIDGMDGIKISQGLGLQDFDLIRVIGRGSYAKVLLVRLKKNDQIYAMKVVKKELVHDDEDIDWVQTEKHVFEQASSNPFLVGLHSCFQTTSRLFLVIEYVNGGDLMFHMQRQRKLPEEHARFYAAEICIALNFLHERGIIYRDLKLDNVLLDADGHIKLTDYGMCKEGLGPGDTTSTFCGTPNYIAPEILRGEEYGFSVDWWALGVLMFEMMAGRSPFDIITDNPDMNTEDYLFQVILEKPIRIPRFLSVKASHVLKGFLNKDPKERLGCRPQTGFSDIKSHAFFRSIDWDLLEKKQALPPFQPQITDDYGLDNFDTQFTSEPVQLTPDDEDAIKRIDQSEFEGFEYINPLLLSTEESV

Which outcome does the source give for `COC(=O)c1ccccc1S(=O)(=O)NC(=O)N(C)c1nc(C)nc(OC)n1` here?
Its outcome is “inactive”.

Which outcome does the source give for `COCC(C)N(C(=O)CCl)c1c(C)csc1C` (stereo not given) here?
The outcome was “inactive”.

With `CCOP(=S)(OCC)Oc1ccc2c(C)c(Cl)c(=O)oc2c1` as the compound, how does the outcome read?
Its outcome is “inactive”.

With `CCCCC(CC)COC(=O)c1ccccc1C(=O)OCC(CC)CCCC` (stereo not given) as the compound, how does the outcome read?
Its outcome is “inactive”.

For `S=C1NCCN1`, which outcome is on record?
The outcome was “inactive”.

Source: PubChem BioAssay AID2283193 (EPA ToxCast)
